This note sets out measurements from PubChem BioAssay (NCI).

This is part of a sample that, as a whole, favours compounds with a hit. Of some 83,000 tested, about 20% had one in any assay.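 The test compound was applied at a single concentration to cells in 96-well plates for 48 hours, and percent growth was recorded.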 Values without a mark were called inactive. Calls of active or inactive are those of the source. Rule for the calls: active = growth percent below 10; inactive = the rest.

Assay in all cases: NCI-60 one-dose screen, 48 h (100 = growth as untreated, 0 = no growth, -100 = all killed)
Common to all, as to details: 10 µM unless noted

For assay [1], the system named is NCI-H23 lung.
For assay [2], the system named is NCI-H226 lung.
The test system of assay [3] is NCI-H322M lung.
Assay [4] deals with HOP-62 NSCLC.
Assay [5] has as its system NCI-H460 lung.
The subject of assay [6] is HOP-92 NSCLC.
The subject of assay [7] is NCI-H522 lung.
For assay [8], the system named is A549/ATCC NSCLC.
Assay [9] has as its system 786-0 renal.
Assay [10] has as its system COLO 205 colon.
Assay [11] relates to DU-145 prostate.
Assay [12] relates to K-562 leukemia.
The test system of assay [13] is MALME-3M melanoma.
The subject of assay [14] is MDA-MB-231 breast.
Assay [15] concerns RXF 393 renal.
Assay [16] has as its system SF-268 CNS.
Assay [17] concerns SF-295 CNS.
For assay [18], the system named is SF-539 CNS.
The test system of assay [19] is UACC-257 melanoma.
Assay [20] relates to M14 melanoma.

As for `C=CC(=O)N[C@H](Cc1ccc(-c2cc(Cl)cc(Cl)c2)cc1)[C@H](O)[C@@H](O)C(=O)O`, the growth in assay [1] was 93.6%; in assay [2] it was 71.3%; in [3] it was 100%; in assay [4], 87.3%; in assay [5] it was 94.9%; in [6] it was 84.4%. Further, the growth was 59.1% in [7]; 72% in assay [8]; 92.2% in [9]; 91.9% in assay [10]; 102% in [11]; 85% in assay [12]. In addition, the growth in [13] was 90.1%; in assay [14], 98.9%; in [15], 101%; in [16] it was 102%; in assay [17], 82.8%; in assay [18], 99.6%. For the same molecule, the values for the growth in assay [19] and in assay [20] were 74.4% and 86.3%, respectively.
In the case of `COc1ccc2[nH]c(-c3ccc(Cl)cc3)cc(=O)c2c1`, the growth in assay [1] is 94.5%; in assay [2] it was 97.6%; in [3], 92%; in [4], 104%; in assay [5], 100%; in [6] it was 88.6%. The growth is 86.7% in assay [7]; 96.3% in [8]; 88.3% in assay [9]; 105% in [10]; 105% in assay [11]; 97.4% in assay [12]. The growth in [13] is 98.6%; in assay [14], 95.6%; in [15], 111%; in [16], 98.2%; in assay [17] it was 97%; in assay [18], 99.9%. The values for the growth in assay [19] and in assay [20] were 98% and 95.1%, respectively.
In the case of `NCCn1cc(-c2nc(-c3c[nH]c4ncccc34)cs2)c2cc(Br)ccc21`, the growth was 81.9% in assay [1]; 80.3% in assay [2]; 80.1% in assay [3]; 78.1% in assay [4]; 14.9% in assay [5]; 53.6% in [6]. In addition, the growth is 100% in assay [7]; 65.3% in assay [8]; 87.3% in assay [9]; -17.1% (active) in assay [10]; 82.3% in assay [11]; 19.4% in assay [12]. For the same molecule, the growth in [13] is 95.9%; in assay [14], 56.7%; in assay [15], 80.5%; in [16] it was 82.8%; in assay [17], 102%; in [18] it was 84.2%. For the same molecule, the growth in [19] was 95.5%; in assay [20], 87.7%.
For the molecule `Cc1ccsc1-c1ccc2c(c1)COC2(CCCN(C)C)c1ccc(F)cc1` (stereo not given), the growth in assay [1] is 70.6%; in assay [2], 93%; in [3], 68.5%; in assay [4], 69.4%; in [5], 10.3%; in [6], 41.6%. Besides, the growth in assay [7] was 55.1%; in assay [8], 45.9%; in assay [9] it was 63.8%; in assay [10], -43.9% (active); in assay [11], 60%; in assay [12] it was 1.22% (active). The growth in assay [13] is -14% (active); in assay [14], 51.1%; in [15], 28.2%; in [16] it was 65.2%; in assay [17], 57.1%; in assay [18], 67%. Further, the growth in [19] is -10.5% (active); in assay [20], -57.5% (active).
Take `O=C1C(=O)N(CCCCn2cc(-c3ccccc3)nn2)c2ccccc21`: the growth was 101% in [1]; 106% in assay [2]; 103% in assay [3]; 106% in assay [4]; 99.9% in assay [5]; 101% in [6]. The growth in assay [7] is 100%; in assay [8], 108%; in assay [9], 102%; in [10], 112%; in [11], 105%; in [12] it was 109%. Besides, the growth was 92.9% in [13]; 102% in assay [14]; 114% in assay [15]; 101% in assay [16]; 102% in [17]; 93.9% in assay [18]. Moreover, the growth was 100% in [19] and 96.1% in [20].
On to `CC(=O)NC1=C(C#N)C(c2ccccc2Cl)c2c(ccc3ccccc23)O1` (stereo not given), for which the growth is 76.2% in assay [1]; 83.5% in [2]; 86.8% in [3]; 59.2% in [4]; 39.1% in assay [5]; 72.5% in assay [6]. The growth is 39.2% in [7]; 67.1% in assay [8]; 82.7% in assay [9]; 79.5% in assay [10]; 89.1% in assay [11]; 19.4% in assay [12]. The growth in assay [13] is 48.4%; in assay [14] it was 66.6%; in [15], 77.2%; in assay [16] it was 68.5%; in [17], 25.7%; in assay [18], 58.4%. The growth was 76.7% in [19] and 31.1% in assay [20].
Take `OCC1OC(n2cnc3c(Cl)ncnc32)CC1O` (stereo not given): the growth in [1] was 118%; in assay [2], 97.7%; in assay [3], 101%; in [4] it was 114%; in [5], 104%; in [6], 89.5%. Moreover, the growth in [7] is 101%; in [8], 104%; in assay [9], 107%; in assay [10], 104%; in [11] it was 113%; in [12] it was 103%. For the same molecule, the growth is 97.5% in assay [13]; 106% in assay [14]; 103% in [15]; 99.1% in [16]; 114% in assay [17]; 96.2% in assay [18]. Further, the growth is 110% in assay [19] and 104% in assay [20].
